Inconclusive results are not listed. Where a call stands in place of a potency, no number is given. The source made the active and inactive calls. Calls come from the whole dose curve; as a rule, active = well fitted activation curve with a large enough effect; inconclusive = small, poorly fitted or top-dose-only effect; inactive = no such curve, though single readings can be large or run the other way.

The target in the test is Relaxin receptor 1 (Homo sapiens) (UniProt Q9HBX9). In words: qHTS Assay for Agonists of the Relaxin Receptor RXFP1: THP1 Hit Validation. Note: nearly all actives have a fitted effect of over 60% in size. The settings on record: THP1-RXFP1 cells, cAMP TR-FRET, 30 min; series mostly up to 115 µM. The text has this:
The relaxin hormone is involved in the variety of biological functions in normal tissues and diseases. The role of relaxin is well-established in female reproduction and parturition, mammary gland and endometrial development, maintenance of myometrial quiescence during pregnancy. Relaxin signaling through its G protein-coupled receptor (GPCR) RXFP1 results in ECM remodeling through regulation of collagen deposition, cell invasiveness, proliferation and overall tissue homeostasis. […] Recombinant human relaxin (rhRlx) is currently being tested in clinical trials as a protective agent in congestive heart failure, in treating severe preeclampsia, and as an anti-fibrotic agent in systemic sclerosis.
Upon relaxin binding RXFP1 activation leads to the activation of adenylate cyclase (AC) via Gs. cAMP will activate PKA, which phosphorylates many signaling proteins. Thus, detection of cAMP increase is an easy and reliable indication of relaxin receptor activation. […] RXFP1 activation was assayed by changes in cAMP levels as detected with a time-resolved fluorescence energy transfer (TR-FRET) cAMP detection kit. […]
This is a cell-based assay for cAMP second messenger response to screen for agonists of the RXFP1 receptor. […] The cells were lysed and the cAMP levels were measured with a TR-FRET cAMP kit. […] The EC50 values were determined from concentration-response data modeled with the standard Hill equation […]
Potency is the fitted concentration of half-maximal effect.

Relaxin receptor 1 (Homo sapiens), sequence (Q9HBX9 whole entry, looked up): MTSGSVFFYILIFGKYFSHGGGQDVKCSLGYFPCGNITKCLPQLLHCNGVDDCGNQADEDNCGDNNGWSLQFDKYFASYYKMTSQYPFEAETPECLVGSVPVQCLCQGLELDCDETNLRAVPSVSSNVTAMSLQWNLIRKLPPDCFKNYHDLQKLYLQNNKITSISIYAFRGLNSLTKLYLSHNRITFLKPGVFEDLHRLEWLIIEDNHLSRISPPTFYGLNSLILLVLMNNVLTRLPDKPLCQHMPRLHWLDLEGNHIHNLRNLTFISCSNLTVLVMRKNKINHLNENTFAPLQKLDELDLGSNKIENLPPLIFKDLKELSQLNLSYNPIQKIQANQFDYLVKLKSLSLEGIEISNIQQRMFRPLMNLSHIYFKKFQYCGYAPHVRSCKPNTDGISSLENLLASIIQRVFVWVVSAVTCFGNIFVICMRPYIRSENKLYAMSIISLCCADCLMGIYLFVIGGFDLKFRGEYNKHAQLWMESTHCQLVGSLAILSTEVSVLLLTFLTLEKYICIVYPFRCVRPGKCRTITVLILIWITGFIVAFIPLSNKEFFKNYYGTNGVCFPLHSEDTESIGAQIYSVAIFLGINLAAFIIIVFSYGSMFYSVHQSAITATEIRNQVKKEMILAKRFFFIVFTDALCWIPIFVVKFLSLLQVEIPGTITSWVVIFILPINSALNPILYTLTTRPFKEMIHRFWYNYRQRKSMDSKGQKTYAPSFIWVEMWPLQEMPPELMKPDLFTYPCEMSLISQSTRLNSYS

Turning to `CCC(Oc1cc(Cl)ccc1Cl)C(=O)N1CCC2(CC1)OCCO2` (configuration not stated), the Potency entry was “inactive”.

As for `O=c1[nH]c(O)c(N=Nc2ccc([N+](=O)[O-])cc2)c(=O)[nH]1`, the Potency is 11 µM (active).
